For 40 compounds, Potency and activity change, negative = inhibition results are on record in PubChem BioAssay (NCATS).

Structures are written as SMILES. Inconclusive results are not listed. Where a call stands in place of a potency, no number is given. Calls of active or inactive are those of the source. Calls come from the whole dose curve; as a rule, active = well fitted inhibition curve with a large enough effect; inconclusive = small, poorly fitted or top-dose-only effect; inactive = flat fitted curve, though single readings scatter.
Potency is the fitted concentration of half-maximal effect.

Phospholipid hydroperoxide glutathione peroxidase GPX4 (Homo sapiens), sequence (P36969 whole entry, looked up): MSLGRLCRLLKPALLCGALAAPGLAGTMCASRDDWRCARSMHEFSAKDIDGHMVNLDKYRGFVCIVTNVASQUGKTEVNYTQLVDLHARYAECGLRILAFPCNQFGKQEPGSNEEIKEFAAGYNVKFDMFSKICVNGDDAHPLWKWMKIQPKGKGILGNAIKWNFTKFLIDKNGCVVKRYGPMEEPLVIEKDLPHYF

For the experiment, the target named is Phospholipid hydroperoxide glutathione peroxidase GPX4 (Homo sapiens) (UniProt P36969). Put plainly: Primary qHTS Assay for Inhibitors of Recombinant Selenoprotein Glutathione Peroxidase 4 (GPX4) (AID 1845192). Note: nearly all actives have a fitted effect of over 65% in size. The note with it: recombinant GPX4, GR-coupled NADPH fluorescence, 15 min; series mostly up to 50 µM. From the text:
Assay Provider: Elias S.J. Arner MD PhD.
Department of Medical Biochemistry and Biophysics
Karolinska Institutet, Solna, Stockholm, Sweden
Selenoprotein glutathione peroxidases (GPX), like the ubiquitously expressed GPX1 and the ferroptosis modulator GPX4, enact their antioxidant activities by reducing hydroperoxides using glutathione. […] GPX1 and GPX4 inhibitors have thus shown promise as anti-cancer agents. Existing inhibitors are often promiscuous, or modulate GPX activity only indirectly, so novel direct inhibitors identified through screening against GPX1 and GPX4 could be valuable. Here, we developed optimized glutathione reductase (GR)-coupled GPX assays for the biochemical high-throughput screen (HTS) of almost 12,000 compounds with known mechanisms of action. Initial hits were triaged using a GR counter-screen, assessed for isoform specificity using a separate GPX2 assay, and were assessed for general selenocysteine-targeting activity using a thioredoxin reductase (TXNRD1) assay. With this suite of assays, we identified novel GPX1/GPX2- and GPX4-specific inhibitors and can here present a validated pipeline for future discovery research for selenoprotein-targeting agents.
SEQUENCE No. (e.g., 1, 2, 3, etc.); […] (e.g., Cells, Incubation, Reagent, etc.); VALUE; DESCRIPTION.
1; Reagent 1; 3 uL; 333.33 nM GPx4 enzyme or no enzyme control in 1536-well, black, solid Greiner assay plate.
2; Compound; 25 nL; Kalypsis pin tool (Wako USA) equipped with a 1536-well pin head.
3; Incubation; 30 min; room temperature.
4; Reagent 2; 1 uL; 500 nM GR, 5 mM GSH, 2.5 mM NADPH solution
5; Reagent 3; 1 uL; 2.5 mM CHP in 50% EtOH.
6; Detection; Fluorescence; ViewLux microplate reader, excitation 340 nm and emission 450 nm.
7; Incubation; 15 min; room temperature.
8; Detection; Fluorescence; ViewLux microplate reader, excitation 340 nm and emission 450 nm.
NOTES (numbers refer to Sequence numbers above)
1. 3 µL of 333.33 nM GPX4 and 0.016% BSA in assay buffer (50 mM Tris-HCl, 2 mM EDTA (pH 7.5), 150 mM NaCl) was added to columns 3-48 of 1536-well plates using a BioRAPTR Flying Reagent Dispenser (Let's Go Robotics (LGR), Carlsbad, CA). A no-enzyme control (0.01% BSA in TES assay buffer) was added to columns 1-2.
2. 25 nL, library and DMSO controls were added to each well with a pin tool (Kalypsys).
3. The assay plates were incubated for 30 minutes at room temperature.
4. 1 µL of master mix (500 nM glutathione reductase (GR), 5 mM reduced glutathione (GSH), 2.5 mM NADPH in assay buffer) was added.
5. 1 µL of cumene hydroperoxide (CHP) ([2.5 mM] in 50% EtOH) was then added within 5 minutes to initiate the reaction. Final concentrations were: 200 nM GPX4, 1 mM GSH, 0.5 mM CHP, 0.5 mM NADPH, 100 nM GR, 0.01% BSA.
6. Initial fluorescence readout (t=0) at 340/450 nm was measured using a ViewLux multimodal detector (PerkinElmer, Waltham, MA).
8. Endpoint fluorescence readout (t=15) at 340/450 nm was measured 15 min after room temperature incubation.
In general terms: In qHTS, concentration-response curves come from the screen itself.
Regarding `O=[N+]([O-])c1ccc(O)c2ncccc12`, the Potency entry is “inactive”. On the same count and under the same terms, then `CN1CCC(N(Cc2cccs2)c2ccccc2)CC1`, with “inactive”. On to `CC(=O)CC/C=C(\C)CC/C=C(\C)CC/C=C(\C)CCC=C(C)C`, for which the Potency result was “inactive”. Take `COc1c(N2C[C@@H]3CCCN[C@@H]3C2)c(F)cc2c(=O)c(C(=O)O)cn(C3CC3)c12`: the Potency is 11.2 µM (active). As to `CCN(CC)CCNC(=O)c1ccc(NS(C)(=O)=O)cc1`, the Potency result was “inactive”.

`CCO[C@H](Cc1ccc(OCCc2ccc(OS(C)(=O)=O)cc2)cc1)C(=O)O`: the Potency entry is “inactive”. In the case of `CC[N+](CC)(CC)CCOC(=O)C(C1CCCC1)C1CCCC1`, the Potency entry is “inactive”. In the case of `O=C(O)C(=O)Nc1cccc(-c2nn[nH]n2)c1`, the Potency result is “inactive”.

Take `O=C(CCOCCOCCOCCOCCC(=O)Nc1c(I)cc(I)c(C(=O)O)c1I)Nc1c(I)cc(I)c(C(=O)O)c1I`: the Potency entry was “inactive”. Still for that read-out and setting: then `CCOC(=O)Cn1cccc1-c1nc(-c2ccc(OC)cc2)c(-c2ccc(OC)cc2)s1`, with “inactive”. The same measure, in the same setting: then `CCN(CC)CC(=O)Nc1c(C)cccc1C(=O)OC`, with “inactive”; and `CC(=O)O[C@@H]1C(=O)O[C@@H]2[C@H]1OC(=O)[C@@H]2OC(C)=O`, with “inactive”. On the same count and under the same terms, then `C=CCOc1cc(Cl)ccc1C(=O)NCCN(CC)CC`, with “inactive”. In the case of `O=C(CCCCCCCCC#CI)Oc1ccccc1`, the Potency result was “inactive”. Regarding `CCCCCOc1ccccc1/C(=C\SC)n1ccnc1`, the Potency result was “inactive”.

For the compound `CN1CC(=O)N2[C@H](c3ccc4c(c3)OCO4)c3[nH]c4ccccc4c3C[C@@H]2C1=O`, the Potency result is “inactive”. For `COc1ccc(-n2nc(CCC(=O)N(C)O)cc2-c2ccc(Cl)cc2)cc1`, the Potency entry is “inactive”. For `Cc1ccc(C(=O)C(=O)O)cc1C`, the Potency entry is “inactive”. In the case of `CN1C(=O)CC(C)(c2ccccc2)C1=O` (stereo not given), the Potency entry is “inactive”. For `CCOc1ccc(NS(=O)(=O)c2ccc(N)cc2)nn1`, the Potency result was “inactive”.

`Cc1cccc(C)c1NC(=O)c1cc(S(N)(=O)=O)c(Cl)cc1O`: the Potency entry was “inactive”. Still for that read-out and setting: then `O=C(C1CCCCC1)N1CC(=O)N2CCCc3ccccc3C2C1` (stereo not given), with “inactive”. Same read-out and setting: the same measure for `Cc1ccc(C(C)OC(=O)C2(C)CCC(C(=O)O)C2(C)C)cc1` (stereo not given): “inactive”; for `O=C(O)CCC(=O)OC[C@@H](NC(=O)C(Cl)Cl)[C@H](O)c1ccc([N+](=O)[O-])cc1`: “inactive”. Still for that read-out and setting: the same measure for `COc1ccccc1N1CCN(CCN2C(=O)CC3(CCCC3)CC2=O)CC1`: “inactive”. Consider `C=CC[N+]1([C@H]2C[C@H]3[C@@H]4CC[C@H]5C[C@H](OC(C)=O)[C@@H](N6CCCCC6)C[C@]5(C)[C@H]4CC[C@]3(C)[C@H]2OC(=O)CC)CCCCC1`, for which the Potency result is “inactive”. With `CC(C)=CCC/C(C)=C/CC/C(C)=C/CCC(=O)OC/C=C(\C)CCC=C(C)C`, the Potency result was “inactive”. The same measure, in the same setting: then `COC(=O)C1=C(C)NC(COC(N)=O)=C(C(=O)OC(C)C)C1c1cccc(Cl)c1Cl` (stereo not given), with “inactive”; and `Cc1c(C)c2c(c(C)c1OC(=O)CCC(=O)OCCO)CC[C@@](C)(CCC[C@H](C)CCC[C@H](C)CCCC(C)C)O2`, with “inactive”; and `CN1CCCN(C(c2ccccc2)c2ccc(Cl)cc2)CC1` (stereo not given), with “inactive”. `C[N+](C)(CCOc1ccccc1)Cc1cccs1`: the Potency result was “inactive”.

With `CCC(=O)O[C@]1(C(=O)COC)[C@@H](C)C[C@H]2[C@@H]3CCC4=CC(=O)C=C[C@]4(C)C3(F)[C@@H](O)C[C@@]21C` (stereo not given in full), the Potency entry is “inactive”. The same measure, in the same setting: then `COc1cccc2c1[C@@H]1CN(CCCCn3c(=O)[nH]c4c(sc5ncc(-c6ccccc6)nc54)c3=O)C[C@@H]1CO2`, with “inactive”; and `CCC(C(=O)NC(=O)NC(C)=O)c1ccccc1` (stereo not given), with “inactive”.

Take `COC(=O)c1cc(Cl)ccc1NS(=O)(=O)C(F)(F)F`: the Potency result was “inactive”.

As for `CC(C)NCCCC1(C(N)=O)c2ccccc2-c2ccccc21`, the Potency entry was “inactive”. The same measure, in the same setting: then `O=C(COCCOCCOCC(=O)Nc1c(I)cc(I)c(C(=O)O)c1I)Nc1c(I)cc(I)c(C(=O)O)c1I`, with “inactive”; and `NC(=O)NC1N=C([O][Al])NC1=O` (stereo not given), with “inactive”; and `O=C1NC(c2ccccc2)(c2ccccc2)C(=O)N1COP(=O)(O)O`, with “inactive”. As to `NCC[C@H](O)C(=O)N[C@@H]1C[C@H](N)[C@@H](O[C@H]2O[C@H](CN)[C@@H](O)[C@H](O)[C@@H]2O)[C@H](O)[C@@H]1O[C@H]1O[C@H](CO)[C@@H](O)[C@H](N)[C@@H]1O`, the activity change, negative = inhibition is -16.2% [at 0.409 µM] (inactive).
